An excerpt weighted towards active compounds, which were near 7.9% of everything screened.
KB-V1 cytotox = qHTS assay for MDR1-selective chemotherapeutics: Primary screen using the drug-selected MDR subline cells KB-V1; Potency, µM (highest dose often 46.1 µM), most hits filed as cytotoxic; hit rate 3.4% among 400,000; KB-V1 MDR cells viability, CellTiter-Glo, 72 h; also: % is scaled to controls: 0 for no effect and ±100 for the full control effect; nearly all actives have a fitted effect of over 60% in size
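Compound-treated KB-V1 multidrug-resistant cells, 72 h, 37 degrees C; viability by CellTiter-Glo. Fitted qHTS curves give the values.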
SW480 rerep = A quantitative high throughput screen for small molecules that induce DNA re-replication in SW480 colon adenocarcinoma cells; SW480 DNA re-replication, Hoechst DNA content imaging, 48 h; Potency, µM (top dose mostly 46.1 µM), for the others: at the top dose re-replication activation, hits mostly activators; hit rate 1.8% among 340,000; also: % of control where 0% means no effect; nearly all actives have a fitted effect of over 55% in size
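Image-based read-out: total Hoechst fluorescence of nuclei (405 nm excitation, 500-530 nm emission), with hits raising the fraction of high-intensity nuclei. SW480 colon cells incubated 48 hr with compounds at 37 C.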
KB-3-1 tox = qHTS assay for MDR1-selective chemotherapeutics: Primary screen using the parental adenocarcinoma cell KB-3-1. KB-3-1 viability, CellTiter-Glo ATP luminescence, 72 h. Potency, µM (titrated, usually from 46.1 µM), usual class: cytotoxic. hit rate 1.4% among 400,000. AID 1347075, 2019; also: % is scaled to controls: 0 for no effect and ±100 for the full control effect; nearly all actives have a fitted effect of over 60% in size
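Parental KB-3-1 viability, qHTS format: 72 h compound exposure, 37 °C; CellTiter-Glo; media-only wells and DMSO plates as controls; concentration-effect fits on corrected data.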
MCF10A rereplic = A quantitative high throughput screen for small molecules that induce DNA re-replication in MCF 10a normal breast cells. MCF 10A DNA re-replication, Hoechst nuclear intensity, 48 h. Potency, µM (titrated, usually from 46.1 µM), without a hit: at the top dose activity, positive = re-replication, most hits filed as activators. hit rate 2.9% among 350,000; also: % of control where 0% means no effect; nearly all actives have a fitted effect of over 50% in size
HT1080 IDH1KD tx = qHTS for induction of synthetic lethality in tumor cells producing 2HG: qHTS for the HT-1080-IDH1KD cell line | AID 686971, 2013 | hit rate 2% among 360,000 | HT-1080 IDH1 knockdown viability, ATP luminescence, 48 h | Potency, µM (titrated, usually from 46.1 µM), inactives show at the highest dose activity, negative = toxicity, usual class: cytotoxic;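 also: 0% = DMSO wells and -100% = cell-free medium wells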
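Viability of IDH1-knockdown HT-1080 fibrosarcoma cells was assessed by CellTiter-Glo after 48 h at 37 °C with titrated compound; concentration-effect curves were classified by fit quality and response size.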
HT1080NT lethal = qHTS for induction of synthetic lethality in tumor cells producing 2HG: qHTS for the HT-1080-NT fibrosarcoma cell line | HT-1080-NT fibrosarcoma viability, CellTiter-Glo ATP luminescence, 48 h | Potency, µM (top dose mostly 46.1 µM), without a hit: at the highest dose activity, negative = less viability, actives largely listed as cytotoxic | hit rate 1.6% among 360,000;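 also: NT is the 2HG producing partner of a matched IDH1 knockdown line; 0% = DMSO-treated cells and -100% = media-only wells without cells; nearly all actives have a fitted effect of over 55% in size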
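750 cells/well, RPMI + 5% FBS; 2 h settle, compound pin-transfer, 48 h at 37 degrees C. CellTiter-Glo 10 min RT, luminescence. Normalized to DMSO and media-only wells.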
* hit, by the source's call; i = inactive; u = inconclusive; x = no result shown; ! = repeats disagree; [ ] = another dose, or the depositor's remark. Calls follow the shape of the dose curve; as a rule, active = well fitted curve in the direction sought with a large enough effect; inconclusive = small, poorly fitted or top-dose-only effect, or another doubt; inactive = no such curve, though single readings can be large; an effect the other way counts as inactive or inconclusive. Potency is read from the fitted curve at half-maximal effect.

SMILES	KB-V1 cytotox	SW480 rerep	KB-3-1 tox	MCF10A rereplic	HT1080 IDH1KD tx	HT1080NT lethal
Cc1ccc2nc(-c3cccnc3)cc(C(=O)Nc3ccccc3[N+](=O)[O-])c2c1	x	u	x	15µM*	-8%	-5%
CCOC(=O)c1ccc(NC(=O)c2cccc(S(=O)(=O)N3CCOCC3)c2)cc1	23µM*	-3%	i	0%	-29%	-29%
Cc1ccc2[nH]c(C)cc(=S)c2c1	u	21µM*	u	23µM*	23µM*	u
CC(=O)Nc1cccc(C(=O)OCC(=O)NNC(=O)c2ccc([N+](=O)[O-])cc2)c1	i	-1%	i	-2%	9%	7%
N/C(=N\S(=O)(=O)c1cc(C(F)(F)F)cc(C(F)(F)F)c1)c1ccc(Cl)cc1	u	10µM*	i	13µM*	u	u
Cn1c(=O)c2c([nH]c(OCc3ccc(Cl)cc3Cl)[n+]2Cc2ccc(F)cc2)n(C)c1=O	i	18%	i	u	1%	-3%
COc1c(C(=O)Nc2ccc3[nH]c(=O)[nH]c3c2)cc2ccccc2c1Br	i	u	i	11µM*	-4%	-11%
Cc1cccc(N2C(=O)CSC23C(=O)N(Cc2cccc(F)c2)c2ccccc23)c1 (stereo unspecified)	15µM*	x	u	x	x	x
COc1ccc([N+](=O)[O-])cc1NC(=O)C(C)NNC(=O)c1cccc([N+](=O)[O-])c1 (stereo unspecified)	18µM*	-4%	i	11%	-17%	-10%
CC[n+]1ccc(/C=C/c2ccc(N(C)C)cc2)c2ccccc21	i	-39%	1.2µM*	4%	1.3µM*	u
O=C(NC1CCCC1)C(c1ccc(F)cc1)N(Cc1ccc(Cl)cc1)C(=O)CCl (stereo unspecified)	16µM*	1%	u	11%	-13%	-1%
Cc1cccc(-c2ocnc2C(=O)Nc2ccccc2NC(=O)c2ccccn2)c1	u	18%	i	u	u	18µM*
Cc1cc(NC(=O)CSc2nnc(-c3ccccc3)o2)no1	i	-6%	i	-1%	-18%	-9%
O=C(CN1CCN(C(=O)c2cccc(-n3cnnn3)c2)CC1)Nc1ccccc1Cl	i	-3%	i	3%	17%	9%
O=C(Nc1nc2ccccc2s1)c1cnccn1	i	15µM*	i	3.3µM*	u	2.8µM*
CCn1c(CNc2ccc(F)cc2)nnc1SCC(=O)Nc1ccc(OC)cc1OC	u	-14%	i	-1%	1%	-1%
CN1CCN(C(=S)NC(=O)/C=C/c2cccc3ccccc23)CC1	i	-1%	i	-3%	u	10µM*
CCN1C(=O)c2ccccc2S(=O)c2ccc(C(=O)N3CCN(c4cccc(C)c4)C(C)C3)cc21 (stereo unspecified)	i	x	18µM*	x	x	x
CCCCNc1ccc(/C=C2\C=Cc3ccccc32)cc1	i	x	u	x	x	x
COc1cc2c(cc1OC)CN(C(=O)c1ccc(OC)c(S(=O)(=O)N3CCCC3)c1)CC2	u	u	i	3%	-16%	-6%
Cc1ccc(C(CC(=O)Nc2ccc(F)c(Cl)c2)N2Cc3ccccc3C2=O)cc1 (stereo unspecified)	i	x	i	x	x	x
Cc1cccn2c(=O)c3cc(S(=O)(=O)c4ccc(Br)cc4)c(=N)n(C4CCCCC4)c3nc12	i	u	i	12%	-2%	-4%
O=C(CSc1cc(Cl)ccc1Cl)NCCN1C(=O)CSC1=O	i	-6%	i	2%	7%	2%
CC(C)Oc1ccc(C(=O)NC2(C(F)(F)F)NC(=O)N(CCCc3ccccc3)C2=O)cc1 (stereo unspecified)	9.2µM*	u	u	14%	u	-2%
O=C(Nc1ccc2snnc2c1)Nc1cccc2ccccc12	u	-4%	21µM*	u	u	u
SMILES	KB-V1 cytotox	SW480 rerep	KB-3-1 tox	MCF10A rereplic	HT1080 IDH1KD tx	HT1080NT lethal
Cc1cccn2c(=O)c3cc(C(=O)NCC4CCCO4)c(=N)n(CC4CCCO4)c3nc12 (stereo unspecified)	i	3.7µM*	i	4.6µM*	-3%	7%
O=c1cc(O)c2c(=O)n(-c3ccccc3)c3c(c2o1)CCCCCC3	5.2µM*	2%	i	u	0%	-3%
COC(=O)CS(=O)(=O)c1nc2ccccc2nc1N1CCCCC1	i	x	i	x	x	x
O=C(NCC1CCCO1)c1ccccc1OCc1ccc(Cl)cc1 (stereo unspecified)	3.7µM*	3%	i	7%	3%	9%
O=C(Nc1ccccc1)Nc1cccc(C(F)(F)F)c1	i	0%	i	0%	-1%	0%
Cc1ccccc1C(=O)NCCCNC(=O)c1ccccn1	i	-8%	i	3%	16%	20%
CCN=c1scc(-c2ccccc2)n1/N=C/c1ccccn1	u	-3%	8.2µM*	21µM*	u	u
O=C1CCCc2c1cc(C(=O)O)c(=O)n2-c1ccccc1	i	-2%	i	-1%	-4%	4%
CC(C)S(=O)(=O)C1=NSC2=NC(=O)/C(=C\c3ccc(-c4ccccc4)o3)C(=N)N21	16µM*	u	i	16µM*	0%	-3%
CCOC(=O)c1c(C)oc2cc(Cl)c(O)c(CN(C)C)c12	i	1%	i	-1%	-5%	10%
Cc1cc(C)cc(OCC(=O)Nc2cccc(S(=O)(=O)NC3=NCCC3)c2)c1	i	21µM*	u	u	-15%	-7%[9.24 µM]
CCOCCn1ccc2c(OCC(=O)Nc3cc(OC)ccc3OC)cccc2c1=O	16µM*	u	i	u	-1%	-4%
Cc1cccn2c(=O)c3cc(S(=O)(=O)c4ccccc4)c(=N)n(Cc4ccc(F)cc4)c3nc12	i	u	i	u	15%	0%
Cc1cccc(OCCN2C(=O)c3ccccc3C2=O)c1	u	-46%	i	3%	4%	4%
O=C(CCl)N(C/C=C/c1ccccc1)c1ccc2c(c1)OCCO2	i	u	i	u	u	10µM*
O=C(c1cnn(-c2ccc(F)cc2)c1-n1cccc1)N1CCN(c2ccccc2)CC1	23µM*	x	u	x	x	x
O=C(ONc1ccc(N=NC(=O)c2ccccc2O)cc1)c1ccccc1	i	7%	i	12%	1.8µM*	2.3µM*
CCOC(=O)c1cc(C)nn1-c1nc(Cl)cc(OC)n1	i	-3%	i	-3%	20%	9%
Cc1cccn2c(=O)c3cc(C(=O)NCc4ccco4)c(=N)n(C4CCCC4)c3nc12	i	1.8µM*	i	2.1µM*	10%	16%
